Experimental data published in PubChem BioAssay (NCI).
About 79,000 compounds went through this panel and 15% of them were active in at least one assay; those are over-represented in the sample as a whole. Active and inactive are the calls of the source. Cut-off read from the data, not from the text of the source: active = growth inhibition above about 70%; inactive = the rest.

Key:
[1] = NCI Yeast Anticancer Drug Screen. Data for the rad52 strain (AID 147);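 note: 0% = growth of vehicle-treated control cultures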; settings: S. cerevisiae rad52 mutant growth inhibition, stronger effect = higher value
Procedure, shortened: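 Genetically altered yeast (DNA damage repair defect) treated with compound; inhibition calculated relative to vehicle.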

[2] = NCI Yeast Anticancer Drug Screen. Data for the wt1 strain (AID 149);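 note: 0% = growth of vehicle-treated wt1 cultures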; settings: S. cerevisiae wt1 strain (SPY 50644) growth inhibition, stronger effect = higher value
Procedure, shortened: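 The wt1 strain was treated with compounds, and growth was compared with vehicle-treated cultures to give inhibition.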

[3] = NCI Yeast Anticancer Drug Screen. Data for the rad50EPP+ strain (AID 151);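 note: 0% = growth of vehicle-treated control cultures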; settings: S. cerevisiae rad50 mutant strain, stronger effect = higher value
Procedure, shortened: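 Strain rad50EPP+; compound exposure; % growth inhibition vs vehicle.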

[4] = NCI Yeast Anticancer Drug Screen. Data for the mgt1 strain (AID 153); settings: S. cerevisiae mgt1 mutant growth inhibition, stronger effect = higher value
Procedure, shortened: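 Read-out: yeast growth inhibition vs vehicle control. Strain mgt1, drawn from a panel altered in DNA damage repair or cell cycle control.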

[5] = NCI Yeast Anticancer Drug Screen. Data for the rad50 strain (AID 155);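 note: 0% = growth of vehicle-only cultures of the same strain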; settings: S. cerevisiae rad50 strain growth inhibition, stronger effect = higher value
Procedure, shortened: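 Cells are treated with compound, grown, and their growth is then scored against vehicle-only cultures of the same repair-deficient yeast strain.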

[6] = NCI Yeast Anticancer Drug Screen. Data for the mec2-1 strain (AID 157); settings: S. cerevisiae mec2-1 strain, stronger effect = higher value
Procedure, shortened: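 Cells of the genetically defined mec2-1 yeast strain are incubated with test compound. Inhibition of growth is calculated against vehicle-treated controls.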

[7] = NCI Yeast Anticancer Drug Screen. Data for the rad14 strain (AID 159);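 note: 0% = growth of vehicle-treated control cultures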; settings: S. cerevisiae rad14 strain growth inhibition, stronger effect = higher value
Procedure, shortened: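 Readout: yeast growth inhibition, referenced to vehicle-only cultures. Strain bears a defined alteration in DNA damage repair.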

[8] = NCI Yeast Anticancer Drug Screen. Data for the sgs1 mgt1 strain (AID 161);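 note: 0% = growth of cultures given vehicle only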; settings: S. cerevisiae sgs1 mgt1 strain, stronger effect = higher value
Procedure, shortened: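 Inhibition of yeast growth, normalised to vehicle-treated controls, is reported for a strain bearing genetic alterations in DNA damage repair.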

[9] = NCI Yeast Anticancer Drug Screen. Data for the CLN2oe strain (AID 163);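 note: 0% = growth of vehicle-only control cultures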; settings: S. cerevisiae CLN2oe strain, stronger effect = higher value
Procedure, shortened: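 Strain altered in cell-cycle control, incubated with compound; growth compared to solvent-treated controls.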

[10] = NCI Yeast Anticancer Drug Screen. Data for the cln2 rad14 strain (AID 165);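 note: 0% = growth equal to vehicle treated cultures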; settings: S. cerevisiae cln2 rad14 strain, stronger effect = higher value
Procedure, shortened: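 The screen exposed genetically defined yeast (cln2 rad14) to test compounds and scored growth inhibition relative to vehicle-treated controls.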

[11] = NCI Yeast Anticancer Drug Screen. Data for the bub3 strain (AID 167); settings: S. cerevisiae bub3 mutant strain, stronger effect = higher value
Procedure, shortened: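 Part of a panel of yeast mutants defective in DNA damage repair or cell cycle regulation. Each strain is grown with compound, and inhibition is calculated relative to solvent-treated cultures.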

[12] = NCI Yeast Anticancer Drug Screen. Data for the wt2 strain (AID 169);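 note: 0% = growth of vehicle-treated yeast cultures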; settings: S. cerevisiae wt2 strain growth inhibition, stronger effect = higher value
Procedure, shortened: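 Steps: yeast strain treated with compound; growth recorded; inhibition calculated relative to cultures given vehicle alone.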

[13] = NCI Yeast Anticancer Drug Screen. Data for the mlh1 strain (AID 171);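 note: 0% = growth of vehicle-treated control cultures of the same strain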; settings: S. cerevisiae mlh1 strain growth inhibition, stronger effect = higher value
Procedure, shortened: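 Yeast screen: mutant strain plus compound, growth scored against vehicle control wells.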

[14] = NCI Yeast Anticancer Drug Screen. Data for the sgs1 strain (AID 173);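 note: 0% = growth of vehicle-only control cultures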; settings: S. cerevisiae sgs1 mutant, stronger effect = higher value
Procedure, shortened: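 Inhibition of yeast growth served as the measure. The mutant strain was treated with each compound, and growth was normalised to cultures receiving vehicle alone.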

[15] = NCI Yeast Anticancer Drug Screen. Data for the mlh1 rad18 strain (AID 175); settings: S. cerevisiae mlh1 rad18 strain growth inhibition, stronger effect = higher value
Procedure, shortened: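 Compound-treated yeast growth, normalised to vehicle controls. Strain bears defined DNA repair mutations.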

[16] = NCI Yeast Anticancer Drug Screen. Data for the rad18 strain (AID 177); settings: S. cerevisiae rad18 mutant growth inhibition, stronger effect = higher value
Procedure, shortened: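 Inhibition values reflect reduced yeast growth compared with vehicle-treated controls, using a strain engineered with a DNA damage repair defect.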

[17] = at 5.0 µM (retest, dose inferred, filed as 0.5)
[18] = at 50.0 µM (retest, dose inferred, filed as 5.0)

Measured: growth inhibition

Cc1c(Cl)ccc2c1S(=O)(=O)c1cccc(Cl)c1-2
inactive: [1]; at 1.2 µM 0% | [1]; at 3.7 µM 0% | [1]; at 11.0 µM -4% | [1]; at 33.0 µM -9% | [1]; at 100.0 µM -9% | [2]; at 1.2 µM -6% | [2]; at 3.7 µM -2% | [2]; at 11.0 µM -1% | [2]; at 33.0 µM -15% | [2]; at 100.0 µM -1% | [3]; at 1.2 µM -12% | [3]; at 3.7 µM 12% | [3]; at 11.0 µM 7% | [3]; at 33.0 µM -37% | [3]; at 100.0 µM -17% | [4]; at 1.2 µM -2% | [4]; at 3.7 µM 1% | [4]; at 11.0 µM 9% | [4]; at 33.0 µM -5% | [4]; at 100.0 µM -8% | [5]; at 1.2 µM -22% | [5]; at 3.7 µM -9% | [5]; at 11.0 µM -30% | [5]; at 33.0 µM -17% | [5]; at 50.0 µM 20.8% | [5]; at 100.0 µM -3% | [6]; at 1.2 µM -24% | [6]; at 3.7 µM -31% | [6]; at 11.0 µM -32% | [6]; at 33.0 µM -28% | [6]; at 50.0 µM 29.5% | [6]; at 100.0 µM -32% | [7]; at 1.2 µM 2% | [7]; at 3.7 µM 6% | [7]; at 11.0 µM 2% | [7]; at 33.0 µM 5% | [7]; at 100.0 µM 5% | [8]; [17] -13% | [8]; [18] 28% | [8]; at 50.0 µM 20.9% | [9]; at 1.2 µM -5% | [9]; at 3.7 µM 6% | [9]; at 11.0 µM 8% | [9]; at 33.0 µM -4% | [9]; at 100.0 µM -18% | [10]; [17] 31% | [10]; [18] 28% | [10]; at 50.0 µM 0.75% | [11]; at 1.2 µM -27% | [11]; at 3.7 µM -13% | [11]; [17] 18% | [11]; at 11.0 µM 1% | [11]; at 33.0 µM -10% | [11]; [18] 51% | [11]; at 100.0 µM -18% | [12]; at 1.2 µM -10% | [12]; at 3.7 µM -9% | [12]; at 11.0 µM -12% | [12]; at 33.0 µM -12% | [12]; at 100.0 µM -25% | [13]; at 1.2 µM -3% | [13]; at 3.7 µM 2% | [13]; at 11.0 µM -5% | [13]; at 33.0 µM -8% | [13]; at 100.0 µM -2% | [14]; at 1.2 µM -10% | [14]; at 3.7 µM -19% | [14]; at 11.0 µM -18% | [14]; at 33.0 µM -13% | [14]; at 100.0 µM -24% | [15]; at 50.0 µM 37.2% | [16]; at 1.2 µM -18% | [16]; at 3.7 µM 2% | [16]; at 11.0 µM 6% | [16]; at 33.0 µM -1% | [16]; at 100.0 µM 7%
active: [5]; [17] 100% | [5]; [18] 100% | [6]; [17] 100% | [6]; [18] 100% | [11]; at 50.0 µM 81.3% | [15]; [17] 100% | [15]; [18] 100%

CC1=C(SCCO)C(=O)c2ccccc2C1=O
inactive: [1]; at 1.2 µM -4% | [1]; at 3.7 µM 1% | [1]; at 11.0 µM 13% | [1]; at 33.0 µM 68% | [1]; at 100.0 µM 67% | [2]; at 1.2 µM -4% | [2]; at 3.7 µM -4% | [2]; at 11.0 µM -2% | [2]; at 33.0 µM 4% | [2]; at 100.0 µM 4% | [3]; at 1.2 µM -7% | [3]; at 3.7 µM 5% | [3]; at 11.0 µM 35% | [4]; at 1.2 µM -3% | [4]; at 3.7 µM -3% | [4]; at 11.0 µM 23% | [4]; at 33.0 µM -10% | [4]; at 100.0 µM 6% | [5]; at 1.2 µM -3% | [5]; at 3.7 µM 0% | [5]; [17] 1% | [5]; at 11.0 µM -8% | [5]; at 33.0 µM 37% | [5]; at 100.0 µM 42% | [6]; at 1.2 µM -1% | [6]; at 3.7 µM -1% | [6]; [17] -22% | [6]; at 11.0 µM 0% | [6]; at 33.0 µM 13% | [6]; at 100.0 µM 11% | [7]; at 1.2 µM 2% | [7]; at 3.7 µM 3% | [7]; at 11.0 µM 8% | [7]; at 33.0 µM 17% | [7]; at 100.0 µM 20% | [8]; [17] -37% | [9]; at 1.2 µM 0% | [9]; at 3.7 µM -5% | [9]; at 11.0 µM -2% | [9]; at 33.0 µM 12% | [9]; at 100.0 µM 14% | [10]; [17] -16% | [10]; [18] 27% | [10]; at 50.0 µM 67.2% | [11]; at 1.2 µM -4% | [11]; at 3.7 µM -1% | [11]; [17] -19% | [11]; at 11.0 µM 5% | [11]; at 33.0 µM 29% | [11]; at 100.0 µM 29% | [12]; at 1.2 µM -2% | [12]; at 3.7 µM 0% | [12]; at 11.0 µM 3% | [12]; at 33.0 µM 18% | [12]; at 100.0 µM 17% | [13]; at 1.2 µM 0% | [13]; at 3.7 µM -2% | [13]; at 11.0 µM 7% | [13]; at 33.0 µM 8% | [13]; at 100.0 µM 5% | [14]; at 1.2 µM -2% | [14]; at 3.7 µM -2% | [14]; at 11.0 µM 7% | [14]; at 33.0 µM 40% | [14]; at 100.0 µM 35% | [15]; [17] -29% | [15]; [18] 62% | [16]; at 1.2 µM -12% | [16]; at 3.7 µM -10% | [16]; at 11.0 µM -3% | [16]; at 33.0 µM 33% | [16]; at 100.0 µM 51%
active: [3]; at 33.0 µM 75% | [3]; at 100.0 µM 71% | [5]; [18] 99% | [5]; at 50.0 µM 84.2% | [6]; [18] 80% | [6]; at 50.0 µM 73.3% | [8]; [18] 72% | [8]; at 50.0 µM 81.5% | [11]; [18] 77% | [11]; at 50.0 µM 81.2% | [15]; at 50.0 µM 81.1%
